# Test results published in PubChem BioAssay (EPA / NIEHS).
# Results filed as inconclusive are left out. Activity calls are given as the source filed them. Rule for the calls: active = hit-call score of the fitted dose curve at least 0.9, where 1 is the maximum; inconclusive = response in the unintended direction; inactive = score below 0.9.
# How the values were obtained:
# [1] = target: Luciferin 4-monooxygenase (Photinus pyralis) (UniProt P08659); assay: CCTE_Simmons_QuantiLum_inhib_2: CCTE's Firefly Luciferase Inhibition Assay, Simmons Lab (AID 2283767);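 for AC50: potency for inhibitors that lower luciferase luminescence relative to DMSO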
# Chain of Luciferin 4-monooxygenase (Photinus pyralis) (P08659 whole entry, looked up): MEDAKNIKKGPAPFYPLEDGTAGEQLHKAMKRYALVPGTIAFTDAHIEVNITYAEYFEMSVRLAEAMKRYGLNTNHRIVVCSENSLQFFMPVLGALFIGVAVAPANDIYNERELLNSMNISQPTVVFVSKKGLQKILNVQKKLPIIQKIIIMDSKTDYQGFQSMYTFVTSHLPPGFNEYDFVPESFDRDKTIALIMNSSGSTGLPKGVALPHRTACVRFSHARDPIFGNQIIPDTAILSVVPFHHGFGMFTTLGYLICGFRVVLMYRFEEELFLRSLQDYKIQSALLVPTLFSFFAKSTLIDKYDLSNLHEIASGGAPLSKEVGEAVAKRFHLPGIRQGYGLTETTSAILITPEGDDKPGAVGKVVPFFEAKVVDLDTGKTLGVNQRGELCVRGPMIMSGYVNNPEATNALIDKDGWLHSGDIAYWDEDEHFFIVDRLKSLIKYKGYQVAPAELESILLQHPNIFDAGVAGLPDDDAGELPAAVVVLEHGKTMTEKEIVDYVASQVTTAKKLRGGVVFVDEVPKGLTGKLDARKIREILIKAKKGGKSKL
# Summary of the method: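 Counter-screen for nonspecific enzyme inhibition: purified firefly luciferase incubated 30 min at 37C with chemicals up to 87.5 uM final, then luminescence measured after luciferin/dATP injection; activity fitted against DMSO baseline.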
# [2] = test system: zebrafish Androgen Receptor (AR), gene 100005148; assay: ATG_zfAR_XSP1: Attagene TRANS-FACTORIAL Multi-Species (XSP1) HepG2 Assay for zebrafish Androgen Receptor (AR) (AID 2283771)
# Summary of the method: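 HepG2 cells were transiently transfected with a zebrafish AR-GAL4 reporter system and partially stimulated with 3 nM 6-alpha-fluorotestosterone. Reporter mRNA was measured after 24 h dosing by RT-PCR with capillary electrophoresis, and gain-of-signal was fitted relative to DMSO.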
# [3] = ArunA_CellTiter_hNC: Viability Assessment in the ArunA Biomedical's Oris Neural Crest (hNC) Cell Migration Assay (AID 2283752)
# Procedure: ArunA_CellTiter_hNC is a cell-based, single-readout assay that uses human H9-derived embryonic neural crest stem cells (hNC). Measurements were taken 72 hours after chemical dosing in a 96-well plate.ArunA_CellTiter_hNC is an assay component measured from the ArunA_CellTiter_hNC assay. It is designed to make measurements of viability, a form of viability reporter, as detected with fluorescence intensity signals by HCS Fluorescent Imaging technology. Data from the assay component ArunA_CellTiter_hNC was analyzed at the endpoint, ArunA_CellTiter_hNC, in the positive analysis fitting direction relative to DMSO as the negative control and baseline of activity. Using a type of viability reporter, loss-of-signal activity can be used to understand viability. To generalize the intended target to other relatable targets, this assay endpoint is annotated to the cell cycle intended target family, where the subfamily is cytotoxicity.
# To assess the hNP and hNC migration and cell titer endpoints, 60,000 cells per well were plated onto Matrigel in basal growth medium with LIF and bFGF in a 96-well plate format. Plates were incubated for 16 h at 37C followed by a 72 h exposure to chemical in the test medium. For the migration endpoints, cells were seeded and incubated in presence of 'seeding stoppers' to prevent cell migration and growth into the detection zone. At the beginning of chemical exposure, stoppers were removed, and growth medium was replaced with test medium. In the case of the stopper control wells, stoppers remained in place following replacement of growth medium with test medium. […] Cell viability in the detection zone was quantitated using a Flexstation3 microplate reader (ex494 nm/em 517 nm). Corresponding cell titer endpoints were assessed for the hNP and hNC cells using the Promega CellTiter Aqueous One Solution Cell Proliferation Assay (Cat no. G3581; CellTiter 96). Finally, to gain insight into the mechanisms by which cells migrate into the detection zone, Ki-67 expression was quantified for 10 additional chemicals in the hNP and hNC systems. […]
# [4] = ArunA_CellTiter_hNP: Viability Assessment in the ArunA Biomedical's Oris Neural Crest (hNC) Cell Migration Assay (AID 2283753)
# Summary of the method: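 H9-derived hNP1 neuroprogenitors, 60,000/well on Matrigel, cultured 16 h, then 72 h chemical exposure in test medium. Cell titer via CellTiter Aqueous One; positive-direction fit vs DMSO.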
# [5] = ArunA_Migration_hNP: ArunA Biomedical's Oris Neuroprogenitor (hNP) Cell Migration Assay (AID 2283754)
# Summary of the method: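 Human H9-derived hNP1 neuroprogenitors on Matrigel with LIF/bFGF, plated around seeding stoppers for 16 h at 37C; stoppers removed at start of 72 h chemical exposure. Calcein-AM staining, fluorescence 494/517 nm in detection zone; loss-of-signal vs DMSO; cytochalasin D control.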
# [6] = ArunA_Migration_hNC: ArunA Biomedical's Oris Neural Crest (hNC) Cell Migration Assay (AID 2283755)
# Summary of the method: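 Human H9-derived neural crest stem cells, 60,000/well on Matrigel, 16 h at 37C, then 72 h chemical exposure after seeding-stopper removal. Migration into detection zone read as calcein-AM fluorescence (ex494/em517), relative to DMSO.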
# [7] = ArunA_NOG_NucleusCount: ArunA Biomedical's Neurite Outgrowth (NOG) Assay for Nucleus Count (AID 2283756)
# Summary of the method: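 Human H9-derived differentiated neurons were exposed for 48 h right after seeding. Hoechst-stained nuclei gated by size and intensity were counted by automated high-content imaging as viable neurons. Loss of signal vs DMSO.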
# [8] = ArunA_NOG_NeuriteLength: ArunA Biomedical's Neurite Outgrowth (NOG) Assay for Neurite Length (AID 2283757)
# Summary of the method: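 Differentiated human H9-derived neurons were exposed for 48 h from seeding, then stained with Hoechst and βIII-tubulin. Automated high-content imaging gave total neurite length per valid neuron, counting processes >10 um. Loss of signal was scored versus DMSO.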
# [9] = ArunA_NOG_NeuritesPerNeuron: ArunA Biomedical's Neurite Outgrowth (NOG) Assay for Neurites Per Neuron (AID 2283758)
# Summary of the method: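 Differentiated human H9-derived neurons exposed to chemicals for 48 h from seeding, then stained with Hoechst and βIII-tubulin/DyLight 488. Automated imaging counted neurites (processes >10 um) per valid neuron; loss of signal versus DMSO scored.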
# [10] = ArunA_NOG_BranchPointsPerNeurite: ArunA Biomedical's Neurite Outgrowth (NOG) Assay for Branch Points Per Neurite (AID 2283759)
# Summary of the method: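 Automated image analysis traced neurites (processes >10 um) from valid cell bodies after Hoechst and βIII-tubulin staining. hNN cells from H9 embryonic stem cells, 48 h exposure. Fitted bidirectionally against DMSO.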
structure (smiles),measurement,setting,value
Cc1ccc(S(=O)(=O)NC(=O)NN2CCCCCC2)cc1,outcome,[1],inactive
O=S1(=O)CCCO1,outcome,[1],inactive
CC(C)C(=O)Nc1ccc([N+](=O)[O-])c(C(F)(F)F)c1,outcome,[2],inactive
CCCCCCCCCCCCCCCCOS(=O)(=O)O,outcome,[1],inactive
CCN(CC)C(=S)SSC(=S)N(CC)CC,AC50,[3],8.19 µM (active)
same,AC50,[4],7.2 µM (active)
same,AC50,[5],405 nM (active)
same,AC50,[6],8.55 µM (active)
same,AC50,[7],18.4 µM (active)
same,AC50,[8],15.5 µM (active)
same,AC50,[9],14.5 µM (active)
Cn1cc[nH]c1=S,outcome,[5],inactive
same,outcome,[6],inactive
same,AC50,[7],5.5 µM (active)
same,AC50,[8],6.43 µM (active)
same,AC50,[9],5.75 µM (active)
same,AC50,[10],7.98 µM (active)
same,outcome,[1],inactive
O=C(NO)C1(NS(=O)(=O)c2ccc(Oc3ccc(F)cc3)cc2)CCOCC1,outcome,[1],inactive
NNC(=O)c1ccncc1,outcome,[1],inactive
CCc1ccc(O)c(C(C)(C)C)c1,outcome,[1],inactive
CCCC(CCC)C(=O)O,outcome,[3],inactive
same,outcome,[4],inactive
same,AC50,[7],82.6 µM (active)
same,AC50,[8],77.4 µM (active)
same,AC50,[9],91.1 µM (active)
same,AC50,[10],69.6 µM (active)
CCn1nc(C)c2c1C(=O)NCC(c1ccc(O)cc1)=N2,AC50,[1],15.8 µM (active)
COS(C)(=O)=O,outcome,[1],inactive
NC(=O)N(O)[C@@H]1COc2cc(OCc3ccccc3)ccc21,AC50,[1],2.1 µM (active)
OCCNCCO,outcome,[6],inactive
same,AC50,[7],21.3 µM (active)
same,AC50,[8],24.8 µM (active)
same,AC50,[9],20.2 µM (active)
same,AC50,[10],15.4 µM (active)
C[C@@H](Oc1ccc(CNC(=O)c2cccnc2Oc2ccc3c(c2)OCO3)c(F)c1)C(=O)O,outcome,[1],inactive
Cc1cccc(O)c1C,outcome,[1],inactive
CCCCCCCCCC,outcome,[3],inactive
same,outcome,[6],inactive
same,outcome,[7],inactive
c1ccc2cc3ccccc3cc2c1,outcome,[1],inactive
C=CCc1cc(S(=O)(=O)c2ccc(O)c(CC=C)c2)ccc1O,outcome,[1],inactive
